According to PubChem BioAssay AID493169 (National Center for Advancing Translational Sciences (NCATS), 2011):
Records with an inconclusive call do not appear. Entries that show only a call come without a potency. The source made the active and inactive calls. Calls follow the shape of the dose curve; as a rule, active = well fitted inhibition curve with a large enough effect; inconclusive = small, poorly fitted or top-dose-only effect; inactive = flat fitted curve, though single readings scatter.

Assay: CHOP2 Reporter Counterscreen Assay for Inhibitors of Ubiquitin-specific Protease USP2a;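 also: activated enterokinase alone at 50 pM in a cell-free format rather than USP2a or CHOP2; nearly all actives have a fitted effect of over 55% in size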
Details: purified enterokinase, fluorogenic substrate, 485/531 nm; series mostly up to 38.3 µM
Outline: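 Cell-free counterscreen with pre-activated enterokinase alone (50 pM final) in 20mM Tris-HCl pH 8.0, 2mM CaCl2, 2mM beta-mercaptoethanol, 0.05% CHAPS; compound preincubation 30 min RT, reporter substrate 25nM final, fluorescence read after 10 min (Ex 485/Em 531).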
Potency is read from the fitted curve at half-maximal effect.

SMILES | Potency
O=C(NC1CCCCC1)C(c1ccco1)N(C(=O)c1csnn1)c1cccc(F)c1 (stereo not given) | inactive
CC(C)(C)NC(=O)CSc1nc(O)cc(=O)n1-c1ccccc1F | inactive
N#CC(c1ccccc1)c1ccc(C(=O)c2ccc(F)cc2)cc1 (stereo not given) | inactive
O=C(Nc1cccc(S(=O)(=O)N2CCCC2)c1)c1cncc(Br)c1 | inactive
COCCCNC(=O)C1CCN(c2nc(C)cc(C)n2)CC1 | inactive
CC1CCCC(NC(=O)C2N(CCCN3CCCC3)C(=O)C3C(C(=O)Nc4ccc(Cl)cc4)C4C=CC32O4)C1C (stereo not given) | inactive
COc1ccc(CCN2CC(C#N)=C3c4cc(OC)c(OC)cc4CCN3C2)cc1OC | inactive
CCOc1ccc2[nH]c(=O)c(CN(CCc3ccccc3)C(=O)c3cnccn3)cc2c1 | inactive
Cn1nc(CC(=O)NCc2ccc(F)cc2)c2ccccc2c1=O | inactive
Cc1ccccc1NC(=O)CSc1nnc(-c2ccco2)c(-c2ccco2)n1 | inactive
O=C1c2ccccc2CCC12N=NCC2c1ccc(Br)cc1 (stereo not given) | inactive
COCCN1Cc2cccc(C(=O)N3CCN(c4cc(C)ccc4C)CC3)c2C1=O | inactive
CCCCC(OC(=O)c1cc2occc2n1C)C(=O)NCC1CCCO1 (stereo not given) | inactive
Cc1ccc(C(C(=O)NC2CCCC2)N2CCc3ccccc32)cc1 (stereo not given) | inactive
CCC(C)c1ccc(O)c(N)c1 (stereo not given) | inactive
CCOC(=O)N1CCC(NC(=O)c2ccc(OC)c(CN3CC(=O)N4CCCC4C3=O)c2)CC1 (stereo not given) | inactive
NC1=NC2(CCC(c3ccccc3)CC2)n2c(nc3ccccc32)N1 (stereo not given) | inactive
COc1ccc(OCC(=O)Nc2ccccc2OC)cc1 | inactive
CCOc1ccc(CCn2c(-c3ccco3)nc3ccccc3c2=O)cc1OCC | inactive
O=C(Nc1ccc2c(c1)OCO2)NC1(C(F)(F)F)Oc2ccccc2O1 | inactive

SMILES | Potency
CC(=O)Nc1cc[n+](CC(=O)c2ccc(Cl)cc2)cc1 | inactive
C/C(CC(=O)N1CCCC1)=N\NC(=O)c1cc2ccccc2cc1O | inactive
O=C(OCC1OC(n2ncc(=O)[nH]c2=O)C(OC(=O)c2ccccc2)C1OC(=O)c1ccccc1)c1ccccc1 (stereo not given) | 7.94 µM (active)
O=C(OCC(=O)N1CCCCC1)c1cc2ccccc2cc1O | inactive
O=[N+]([O-])/C(C(Cl)=C(Cl)Cl)=C(\Sc1ccccc1)N1CCCCC1 | inactive
O=C(O)CC(C(=O)O)N1C(=O)/C(=C/C=C/c2ccco2)SC1=S (stereo not given) | 3.55 µM (active)
Cn1ccc(=Nc2ccc(NC(=O)c3ccc(N=c4ccn(C)c5ccc([N+](=O)[O-])cc45)cc3)cc2)cc1 | inactive
O=C(COc1ccccc1)NCCSc1ccccc1 | inactive
CCOc1ccccc1C(=O)Nc1nnc(C(C)C)s1 | inactive
C[C@](N)(Cc1ccc(O)c(O)c1)C(=O)O | inactive
COc1ccc(C2CC(=O)N3CN(c4ccccc4F)CSC3=C2C#N)cc1OC (stereo not given) | inactive
Cc1ccc(NC(=O)CCC(=O)OC(C)C(=O)c2ccccc2)cc1 (stereo not given) | inactive
Cc1ccc(C(=O)N(C)CC(=O)Nc2cccc(C)c2C)o1 | inactive
CNc1sc(C(=O)c2ccc(F)cc2)c(N)c1-c1nc2ccccc2s1 | inactive
COC(=O)c1cc2sc(Cl)cc2n1Cc1nc(-c2ccccc2)oc1C | inactive
O=C1c2ccccc2C(=O)N1CCCCn1c(=O)oc2ccccc21 | inactive
COc1cc2cc(CN(CCN3CCCC3)C(=O)Nc3ccc(F)cc3)c(=O)[nH]c2cc1OC | inactive
CCCCCCCCCCCCCCCC[N+](C)(C)CCN(Cc1ccc(OC)cc1)c1ncccn1 | 10 µM (active)
O=C(Nc1cccc(-c2nn[nH]n2)c1)c1ccc(Br)s1 | 3.98 µM (active)
O=C(NCCN1C(=O)CSC1=O)C1CC(=O)N(c2ccccc2)C1 (stereo not given) | inactive
